In PubChem BioAssay AID1159580 (chemical genetic matrix, 2015):
Where “and” joins values, the source holds several entries; their conditions need not be identical. Equal entries are not always repeated. In all, about 5,500 compounds went through this assay and about 2,000 (36%) were called active. Roughly 18% stayed inconclusive and do not appear here. Cut-off read from the data, not from the text of the source: active = normalized growth mostly below about 0.91 (no sharp cut-off); inconclusive = no clear call, values can overlap the other calls; inactive = mostly above about 0.92. Some of the results follow.

Assay: chemical genetic growth profiling, strain panel (AID 1159580);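 note: tested at 20 µM; growth read once vehicle control cultures reached saturation at 30 °C; 1 = growth at the plate median or of vehicle wells; lower values mean less growth of the strain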
Conditions: S. cerevisiae deletion strains, growth OD

Measured: normalized growth

c1ccc2c(c1)CCCC2C1=NCCN1 (centres undefined)
inactive: locus YAL013W, strain DEP1, active compounds read low 1.01 and 1 | locus YAL021C, strain ccr4, active compounds read low 1.02 | locus YAL026C, strain drs2, active compounds read low 1.02 | locus YAL030W, strain snc1, active compounds read low 1.02 | locus YAL040C, strain CLN3, active compounds read low 1.05 | locus YBL061C, strain skt5, active compounds read low 1.02 | locus YBR009C, strain hhf1, active compounds read low 1.03 | locus YBR021W, strain FUR4, active compounds read low 1.05 | locus YBR023C, strain chs3, active compounds read low 1.02 | locus YBR171W, strain sec66, active compounds read low 1.03 | locus YBR229C, strain ROT2, active compounds read low 1.01 | locus YBR231C, strain swc5, active compounds read low 1.02 | locus YBR279W, strain paf1, active compounds read low 1.01 | locus YCL011C, strain gbp2, active compounds read low 1.02 | locus YCL016C, strain dcc1, active compounds read low 1.02 | locus YCL029C, strain bik1, active compounds read low 0.995 | locus YCL061C, strain MRC1 (second series), active compounds read low 1.01 | locus YCL069W, strain vba3, active compounds read low 1.02 | locus YCR088W, strain abp1, active compounds read low 1.02 | locus YDL005C, strain med2, active compounds read low 1.02 | locus YDL035C, strain GPR1, active compounds read low 1.02 | locus YDL040C, strain nat1, active compounds read low 1.02 | locus YDL074C, strain BRE1, active compounds read low 1.01 | locus YDL101C, strain DUN1, active compounds read low 1.01 | locus YDL134C, strain PPH21, active compounds read low 1.01 | locus YDL185W, strain tfp1, active compounds read low 0.993 | locus YDL192W, strain arf1, active compounds read low 1 | locus YDR001C, strain nth1, active compounds read low 1.01 | locus YDR069C, strain doa4, active compounds read low 1 | locus YDR101C, strain arx1, active compounds read low 0.995 | locus YDR137W, strain rgp1, active compounds read low 1.03 | locus YDR150W, strain NUM1, active compounds read low 1.01 | locus YDR159W, strain sac3, active compounds read low 1.02 | locus YDR162C, strain NBP2, active compounds read low 1.02 | locus YDR195W, strain ref2 1.01 | locus YDR297W, strain sur2, active compounds read low 1.03 | locus YDR318W, strain mcm21, active compounds read low 1.01 | locus YDR334W, strain swr1, active compounds read low 1.02 | locus YDR335W, strain msn5, active compounds read low 1.03 | locus YDR363W, strain ESC2, active compounds read low 1.02 | locus YDR388W, active compounds read low 1.01 | locus YDR392W, strain spt3, active compounds read low 1.03 | locus YDR502C, strain sam2, active compounds read low 0.991 | locus YEL003W, strain gim4, active compounds read low 1.02 | locus YEL037C, strain rad23, active compounds read low 1.03 | locus YEL061C, strain CIN8 (second series), active compounds read low 1.02 | locus YEL061C, strain CIN8, active compounds read low 1.01 | locus YER002W, strain NOP16, active compounds read low 0.992 | locus YER015W, strain faa2, active compounds read low 1.02 | locus YER016W, strain bim1, active compounds read low 1.03 | locus YER110C, active compounds read low 1.01 | locus YER111C, strain swi4, active compounds read low 1.03 | locus YER155C, strain BEM2 (second series), active compounds read low 1.04 | locus YER155C, strain BEM2, active compounds read low 1.01 | locus YER167W, strain BCK2, active compounds read low 1.01 | locus YFR010W, strain ubp6, active compounds read low 1.01 | locus YGL078C, strain dbp3, active compounds read low 0.989 | locus YGL086W, strain mad1, active compounds read low 0.998 | locus YGL167C, strain pmr1, active compounds read low 1.04 | locus YGL173C, strain kem1, active compounds read low 1.02 | locus YGL227W, strain vid30, active compounds read low 1.03 | locus YGL240W, strain doc1, active compounds read low 1.03 | locus YGL248W, strain PDE1, active compounds read low 1.01 | locus YGL253W, strain hxk2, active compounds read low 1.03 | locus YGR135W, strain pre9, active compounds read low 0.987 | locus YGR229C, strain SMI1, active compounds read low 1.02 and 1.03 | locus YGR252W, strain gcn5, active compounds read low 0.971 | locus YHR013C, strain ard1, active compounds read low 1.05 | locus YHR027C, strain rpn1, active compounds read low 1.01 | locus YHR030C, strain SLT2, active compounds read low 1.01 and 0.988 | locus YHR079C, strain IRE1 (second series), active compounds read low 1.01 | locus YHR079C, strain IRE1, active compounds read low 0.976 | locus YHR094C, strain hxt1, active compounds read low 1 | locus YHR129C, strain ARP1, active compounds read low 1.01 | locus YHR142W, strain chs7, active compounds read low 1.02 | locus YHR200W, strain rpn10, active compounds read low 0.997 | locus YIL066C, strain RNR3, active compounds read low 1.01 | locus YIL073C, strain SPO22, active compounds read low 1.02 | locus YIL125W, strain kgd1, active compounds read low 0.958 | locus YIR030C, strain dcg1, active compounds read low 0.999 | locus YJL092W, strain hpr5, active compounds read low 1.02 | locus YJL095W, strain BCK1 (second series), active compounds read low 1.02 | locus YJL095W, strain BCK1, active compounds read low 1 and 0.971 | locus YJL115W, strain asf1, active compounds read low 1.01 | locus YJL129C, strain trk1, active compounds read low 1.02 | locus YJL134W, strain LCB3, active compounds read low 1.01 | locus YJL154C, strain vps35, active compounds read low 1.02 | locus YJL164C, strain tpk1, active compounds read low 1.02 | locus YJL166W, strain qcr8, active compounds read low 1.02 | locus YJL168C, strain set2, active compounds read low 1 | locus YJL187C, strain SWE1 (second series), active compounds read low 1.02 | locus YJR043C, strain POL32, active compounds read low 1.01 | locus YJR066W, strain TOR1, active compounds read low 0.945 | locus YJR075W, strain HOC1, active compounds read low 1.01 and 0.998
